Hits are enriched below; roughly 2.1% of the tested compounds scored in any of these assays.
Fh CTSL1 inh = Fasciola hepatica cathepsin L1 inhibitors, primary screen, counter-screen for PFM18AAP inhibitor project, biochemical, QFRET, fluorogenic peptide substrate; recombinant F. hepatica cathepsin L1, Z-Leu-Arg-MCA fluorescence; inhibition, % at 5.96 µM; hit rate 0.49% among 300,000; AID 1906, 2009;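 active = inhibition above the mean of all tested compounds plus 3 SD, set per screening campaign, cut at about 17% in these data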;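 note: 0% = plate median of test compound wells and 100% = 1 µM Z-Phe-Ala-diazomethylketone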
M18AAP inhibitor = PfM18AAP inhibitors, malaria aminopeptidase, primary screen, biochemical, QFRET, recombinant enzyme. hit rate 1.2% among 290,000. inhibition, % at 7.35 µM. M18 aspartyl aminopeptidase (Plasmodium falciparum 3D7). H-Glu-NHMec fluorogenic cleavage;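 active = inhibition above the campaign mean inhibition over all tested compounds plus 3 SD, cut at about 28% in these data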;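 note: 0% = plate median of test compound wells and 100% = 2 mM ZnCl2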
Rin1 Abl inh = inhibitors of Rin1-Abl protein binding, primary screen, biochemical, TR-FRET; Tyrosine-protein kinase ABL1 (Homo sapiens) + Ras and Rab interactor 1 (Homo sapiens), …; inhibition, % at 7.35 µM; hit rate 0.4% among 360,000; in the data active = inhibition above about 5%, passing the limit was not always enough
Target sequence (P00519 whole entry, looked up): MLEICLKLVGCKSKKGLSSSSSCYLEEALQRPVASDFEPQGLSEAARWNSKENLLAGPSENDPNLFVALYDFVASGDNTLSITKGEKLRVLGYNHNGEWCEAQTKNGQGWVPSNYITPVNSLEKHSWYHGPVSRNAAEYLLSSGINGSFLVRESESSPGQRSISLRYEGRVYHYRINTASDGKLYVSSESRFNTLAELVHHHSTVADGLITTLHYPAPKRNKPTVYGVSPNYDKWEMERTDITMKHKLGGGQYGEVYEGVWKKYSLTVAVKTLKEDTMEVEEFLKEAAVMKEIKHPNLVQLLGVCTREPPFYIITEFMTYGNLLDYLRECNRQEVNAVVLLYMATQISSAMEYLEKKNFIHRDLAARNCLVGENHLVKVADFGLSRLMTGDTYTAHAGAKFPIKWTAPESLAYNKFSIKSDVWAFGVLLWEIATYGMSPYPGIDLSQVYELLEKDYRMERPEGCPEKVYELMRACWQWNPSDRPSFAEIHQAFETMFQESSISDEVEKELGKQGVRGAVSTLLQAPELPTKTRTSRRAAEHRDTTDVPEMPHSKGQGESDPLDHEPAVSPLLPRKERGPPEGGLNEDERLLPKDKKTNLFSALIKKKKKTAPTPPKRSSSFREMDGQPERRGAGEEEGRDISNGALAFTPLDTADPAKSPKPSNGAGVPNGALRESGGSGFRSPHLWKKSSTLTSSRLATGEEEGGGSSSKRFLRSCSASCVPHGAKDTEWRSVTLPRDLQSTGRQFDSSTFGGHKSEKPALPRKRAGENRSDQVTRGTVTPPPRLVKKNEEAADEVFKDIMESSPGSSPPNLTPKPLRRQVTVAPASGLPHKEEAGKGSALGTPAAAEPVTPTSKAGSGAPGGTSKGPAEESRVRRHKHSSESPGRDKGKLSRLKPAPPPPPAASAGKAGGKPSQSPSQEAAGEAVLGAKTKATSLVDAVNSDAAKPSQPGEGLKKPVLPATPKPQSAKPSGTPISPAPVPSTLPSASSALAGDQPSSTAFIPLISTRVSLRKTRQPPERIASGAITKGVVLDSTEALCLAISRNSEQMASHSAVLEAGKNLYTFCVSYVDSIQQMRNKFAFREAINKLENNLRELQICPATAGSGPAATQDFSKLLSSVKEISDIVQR
Target sequence (Q13671 whole entry, looked up): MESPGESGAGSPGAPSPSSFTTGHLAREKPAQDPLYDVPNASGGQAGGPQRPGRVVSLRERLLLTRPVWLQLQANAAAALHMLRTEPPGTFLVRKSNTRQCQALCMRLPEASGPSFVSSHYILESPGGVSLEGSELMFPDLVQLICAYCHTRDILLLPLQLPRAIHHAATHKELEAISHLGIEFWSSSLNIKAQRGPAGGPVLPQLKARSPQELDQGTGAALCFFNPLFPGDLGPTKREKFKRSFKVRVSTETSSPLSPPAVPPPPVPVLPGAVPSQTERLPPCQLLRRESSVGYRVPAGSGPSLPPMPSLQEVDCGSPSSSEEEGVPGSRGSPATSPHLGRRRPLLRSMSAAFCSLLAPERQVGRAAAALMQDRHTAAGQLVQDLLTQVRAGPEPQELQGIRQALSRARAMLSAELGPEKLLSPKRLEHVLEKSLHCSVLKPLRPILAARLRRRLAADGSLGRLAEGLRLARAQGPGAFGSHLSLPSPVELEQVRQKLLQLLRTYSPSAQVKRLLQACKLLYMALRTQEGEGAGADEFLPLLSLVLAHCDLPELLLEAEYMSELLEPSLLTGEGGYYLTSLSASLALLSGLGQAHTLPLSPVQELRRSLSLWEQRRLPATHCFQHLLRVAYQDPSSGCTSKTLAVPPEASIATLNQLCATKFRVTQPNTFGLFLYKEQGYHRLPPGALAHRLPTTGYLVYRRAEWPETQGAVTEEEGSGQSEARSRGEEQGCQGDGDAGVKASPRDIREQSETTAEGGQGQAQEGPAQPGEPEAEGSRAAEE
Calb FLC = C. albicans growth inhibition with fluconazole, primary screen, CaCi-2 strain, Alamar Blue fluorescence; C. albicans CaCi-2 (fluconazole-resistant clinical isolate) + fluconazole, 48 h; growth inhibition, % (no concentration beside the values); hit rate 0.57% among 300,000;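 active = growth inhibition above about 58% in most replicates, limit read from the data, passing the limit was not always enough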;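 note: all wells also contain fluconazole at 8 µg/ml as a sub-toxic cotreatment; 0% = median of DMSO wells and 100% = median of geldanamycin control wells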
* marks the source's active call; other numbers are inactive results.

What do the screens show for `Cc1oc2c(C)c(O)ccc2c(=O)c1-c1cnn(-c2ccccc2)c1`?
Fh CTSL1 inh: 1.1; M18AAP inhibitor: -13.8; Rin1 Abl inh: -2.2; Calb FLC: -8.1

Results for Cc1ccc(C(=O)N2CCN(c3ccc(N4CCOCC4)nn3)CC2)cc1 ?
Fh CTSL1 inh: 0.9; Rin1 Abl inh: 0.1; Calb FLC: 3.9

What do the screens show for `c1coc(-c2nc(-c3ccco3)c(-c3ccco3)nc2-c2ccco2)c1`?
Fh CTSL1 inh: 2.1; M18AAP inhibitor: 59.8*; Rin1 Abl inh: 6.3; Calb FLC: 43.3

Results for CSCC[C@H](NC(=O)N1CCn2c1nc1ccccc12)C(=O)NCc1ccc(F)cc1 ?
Fh CTSL1 inh: -9.2; M18AAP inhibitor: 1.1; Rin1 Abl inh: 1.8; Calb FLC: 11.6

Results for Cc1c(CC(=O)NCC(C)C)c(=O)oc2cc3c(cc12)CCC(C)(C)O3 ?
Fh CTSL1 inh: 5.3; M18AAP inhibitor: 0.9; Rin1 Abl inh: 5.8; Calb FLC: 8.1

How did CNc1cc(=O)n(C)c(=O)n1-c1ccccc1 do in these assays?
Fh CTSL1 inh: 31.2*; Rin1 Abl inh: -5.2; Calb FLC: -3.1

How did CC(C)C(=O)NC(c1cccs1)c1cc([N+](=O)[O-])c2cccnc2c1O (centres undefined) do in these assays?
Fh CTSL1 inh: 3.6; M18AAP inhibitor: 6.9; Rin1 Abl inh: 3.5; Calb FLC: 89.8*

What do the screens show for `N/C(=N\OC(=O)c1cccs1)C1(c2ccc(Cl)cc2Cl)CC1`?
Fh CTSL1 inh: -4.4; M18AAP inhibitor: -1.4; Rin1 Abl inh: -0.6; Calb FLC: -14.9

Results for COC(=O)c1cccc(/C=N/NC(N)=S)c1O ?
Fh CTSL1 inh: 3.7; M18AAP inhibitor: 30.5*; Rin1 Abl inh: -4.1; Calb FLC: -4.2

How did CCOC(=O)COc1ccc2ccccc2c1/C=C/[N+](=O)[O-] do in these assays?
Fh CTSL1 inh: 3.0; M18AAP inhibitor: 36.6*; Rin1 Abl inh: -1.3; Calb FLC: 66.4

How did Cc1cccc(N2C(=O)/C(=C/c3cccnc3)SC2=S)c1 do in these assays?
Fh CTSL1 inh: 2.2; M18AAP inhibitor: 21.8; Rin1 Abl inh: -2.5; Calb FLC: -18.9

What do the screens show for `Cc1cccc(-n2nc(C(=O)c3ccco3)cc(-c3nc4ccccc4[nH]3)c2=N)c1`?
Fh CTSL1 inh: 1.7; M18AAP inhibitor: 2.5; Rin1 Abl inh: -2.9; Calb FLC: 97.3*

How did CCN(C(=O)CCc1nnc2ccc(NCc3ccco3)nn12)c1ccccc1 do in these assays?
Fh CTSL1 inh: 1.2; M18AAP inhibitor: 29.0*; Rin1 Abl inh: 3.7; Calb FLC: -1.5

What do the screens show for `Cc1cc(S(=O)(=O)Nc2ccc(C(=O)NCc3ccncc3)cc2)ccc1F`?
Fh CTSL1 inh: 2.0; Rin1 Abl inh: -0.7; Calb FLC: -0.8

How did O=C(CNC(=O)c1ccco1)OCN1C(=O)c2ccccc2C1=O do in these assays?
Fh CTSL1 inh: 28.2*; M18AAP inhibitor: 1.7; Rin1 Abl inh: -3.9; Calb FLC: -3.9

How did Cc1ccc([N+](=O)[O-])cc1NC(=S)NCCc1ccccc1 do in these assays?
Fh CTSL1 inh: 57.9*; M18AAP inhibitor: 4.8; Rin1 Abl inh: 3.4; Calb FLC: -6.8

What do the screens show for `O=C(Nc1ccncc1)c1cccc(S(=O)(=O)N2CCOCC2)c1`?
Fh CTSL1 inh: -2.3; Rin1 Abl inh: -3.3; Calb FLC: -11.2

Results for CN(NC(=S)Nc1ccc(OC(F)F)cc1)C(=S)Nc1ccc(OC(F)F)cc1 ?
Fh CTSL1 inh: 4.0; M18AAP inhibitor: -2.1; Rin1 Abl inh: -0.4; Calb FLC: -2.7

Results for CCCc1cc(=O)oc2cc3occ(C)c3cc12 ?
Fh CTSL1 inh: 5.4; M18AAP inhibitor: 3.6; Rin1 Abl inh: -0.4; Calb FLC: 5.5

How did COc1cc(C(=O)NCC(=O)NCCCSc2ccccc2)cc(OC)c1OC do in these assays?
Rin1 Abl inh: 3.1

How did CCN(CC)c1ccc(NC(=O)COc2ccc(C#N)cc2)cc1S(=O)(=O)Nc1ccc(OC)cc1 do in these assays?
Fh CTSL1 inh: -9.0; M18AAP inhibitor: 0.9; Rin1 Abl inh: 3.6; Calb FLC: -5.1

How did O=C(O)[C@@H]1[C@H]2C[C@H]3c4[nH]c5ccccc5c4CCN3C[C@@H]2CC[C@@H]1O do in these assays?
Fh CTSL1 inh: 0.5; Rin1 Abl inh: -0.7

Results for CC1CC(C)CN(CCC(=O)Nc2ccc(Br)cc2)C1 (centres undefined) ?
Fh CTSL1 inh: 17.6*; M18AAP inhibitor: 2.5; Rin1 Abl inh: 0.9; Calb FLC: -4.4

How did COC(=O)c1ccccc1NC(=O)CNCCc1ccc(OC)c(OC)c1 do in these assays?
Fh CTSL1 inh: 1.1; M18AAP inhibitor: 0.8; Rin1 Abl inh: 4.2; Calb FLC: -3.2

Results for O=C(NNc1cccc(Cl)c1)c1cccnc1Cl ?
Fh CTSL1 inh: -1.8; M18AAP inhibitor: 12.5; Rin1 Abl inh: -2.1; Calb FLC: 33.1*

What do the screens show for `CCN(C(=O)Nc1cccc(Cl)c1)c1ccccc1`?
M18AAP inhibitor: -1.6; Rin1 Abl inh: 0.6; Calb FLC: 32.2

Results for CCCNC(=O)c1ccc(N2CCC3(CC2)CC(c2ccccc2)=NO3)c(NC(=O)c2cccc(C)c2)c1 ?
Fh CTSL1 inh: 0.6; M18AAP inhibitor: 8.4; Rin1 Abl inh: -0.8; Calb FLC: 11.5

How did CCc1cccc(CC)c1NC(=S)/C(=C(\[O-])c1ccc(Cl)s1)[n+]1ccccc1 do in these assays?
Fh CTSL1 inh: 34.2*; M18AAP inhibitor: 5.8; Rin1 Abl inh: 0.6; Calb FLC: -14.3

Results for O=C(CN(Cc1ccccc1)C(=O)CCl)c1cccc(Br)c1 ?
Fh CTSL1 inh: 74.6*; Rin1 Abl inh: 0.5

How did COC(=O)C(NC(=O)c1cccnc1Cl)C(C)C (centres undefined) do in these assays?
Fh CTSL1 inh: -1.3; M18AAP inhibitor: -1.2; Rin1 Abl inh: -1.2; Calb FLC: -3.5

What do the screens show for `CC(C)CC(NC(=O)c1ccc(Cl)cc1)C(=O)OCC(=O)c1ccc2c(c1)NC(=O)CO2` (centres undefined)?
Fh CTSL1 inh: 24.6*; M18AAP inhibitor: -5.4; Rin1 Abl inh: 2.5; Calb FLC: -0.4

What do the screens show for `CCn1c2ccccc2c2nnc(NN)nc21`?
Fh CTSL1 inh: 0.0; M18AAP inhibitor: 31.2*; Rin1 Abl inh: 0.0; Calb FLC: -2.0

Results for Cc1ccc(NC(=O)c2sc(C)nc2C)c(C)c1 ?
Fh CTSL1 inh: 17.8*; M18AAP inhibitor: 0.0; Rin1 Abl inh: -0.1; Calb FLC: -2.0

How did Cc1cccc(NC(=S)NN(Cc2ccccc2)c2ccccc2)c1C do in these assays?
Fh CTSL1 inh: 1.8; M18AAP inhibitor: -0.1; Rin1 Abl inh: -2.4; Calb FLC: 3.6

What do the screens show for `COc1ccccc1/C=N/Nc1nncc2ccccc12`?
Fh CTSL1 inh: 3.5; M18AAP inhibitor: -1.3; Rin1 Abl inh: 2.4; Calb FLC: -20.9

What do the screens show for `CC[C@]12c3[nH]c4ccccc4c3CCN1C(=O)C(CC(=O)NCCCN(C)C)C[C@@H]2C(=O)N1CCN(C(=O)c2ccco2)CC1` (some centres undefined)?
Rin1 Abl inh: -2.4

Results for CCOc1ccc(NC(=O)CNC(=O)c2cccs2)cc1 ?
Fh CTSL1 inh: 0.3; M18AAP inhibitor: -11.1; Rin1 Abl inh: -1.7; Calb FLC: -6.0

What do the screens show for `O=[N+]([O-])c1ccc(O)c(/C=N/NC(=S)Nc2ccc(Cl)cc2Cl)c1`?
Fh CTSL1 inh: 7.2; M18AAP inhibitor: 2.1; Rin1 Abl inh: -5.9; Calb FLC: 101.5*

Assay outcomes from PubChem.
